Among the data in PubChem BioAssay AID624417 (National Center for Advancing Translational Sciences (NCATS), 2012) are Potency and activity change, negative = inhibition values, retold here.

Hit rate of the full screen: of about 410,000 compounds, about 6,400 (1.6%) were called active. A call without a number means that no potency is given here. Not shown: some 20% with an inconclusive outcome. This excerpt belongs to a sample that is enriched for actives. Unmarked numbers belong to inactive results. Calls come from the whole dose curve; as a rule, active = well fitted inhibition curve with a large enough effect; inconclusive = small, poorly fitted or top-dose-only effect; inactive = no such curve, though single readings can be large or run the other way.
Potency is the fitted concentration of half-maximal effect.

Sequence of Glucagon-like peptide 1 receptor (Homo sapiens) (P43220 whole entry, looked up): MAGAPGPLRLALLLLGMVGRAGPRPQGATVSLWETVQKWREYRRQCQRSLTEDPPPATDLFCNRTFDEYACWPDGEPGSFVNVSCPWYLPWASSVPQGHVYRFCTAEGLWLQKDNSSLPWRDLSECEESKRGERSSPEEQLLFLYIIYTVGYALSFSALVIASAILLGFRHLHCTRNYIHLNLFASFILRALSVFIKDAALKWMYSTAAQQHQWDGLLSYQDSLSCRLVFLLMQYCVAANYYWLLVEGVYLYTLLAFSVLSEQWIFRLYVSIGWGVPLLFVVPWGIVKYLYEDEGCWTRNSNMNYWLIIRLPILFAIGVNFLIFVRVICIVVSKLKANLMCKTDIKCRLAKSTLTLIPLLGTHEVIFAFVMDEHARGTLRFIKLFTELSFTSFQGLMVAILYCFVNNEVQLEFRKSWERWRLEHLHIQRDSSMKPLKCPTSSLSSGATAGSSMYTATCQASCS

This assay concerns the target Glucagon-like peptide 1 receptor (Homo sapiens) (UniProt P43220). As to the kind of experiment: qHTS of GLP-1 Receptor Inverse Agonists (Inhibition Mode). Note: nearly all actives have a fitted effect of over 55% in size. As to conditions: HEK293 GLP-1R CRE-luciferase, luminescence, 24 h, GLP-1R form is constitutively active; series mostly up to 38.3 µM. In a few lines: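 Inverse agonists were sought by their lowering of basal cAMP reporter luciferase output in HEK293 cells stably carrying constitutively active human GLP-1R, after 24 h compound treatment.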
(In general: In qHTS, concentration-response curves come from the screen itself.)
Consider `CC(C)(C)c1ccc(CN2C(=O)c3ccccc3S2(=O)=O)cc1`, for which the Potency is 10 µM (active).

As for `Clc1ncn(CCOc2ccccc2)c1Cl`, the activity change, negative = inhibition is 15.4% [at 0.307 µM].

`CN(C)c1nc(Nc2ccc(Cl)c(Cl)c2)nc(N(C)C)n1`: the Potency entry was “inactive”.

For the compound `COc1ccccc1N(C)S(=O)(=O)c1ccc(C(=O)N2CCC(C(N)=O)CC2)cc1`, the Potency result was “inactive”.

`Cc1cc(C)c(S(=O)(=O)NN=C2c3ccccc3[C@H]3Cc4csc[n+]4[C@@H]23)c(C)c1`: the Potency entry is “inactive”.

For `COc1ccc(Sc2ccc(NC(=O)c3cccc(Cl)c3)cc2C#N)cc1`, the Potency result is “inactive”.

`COc1ccc2c(c1)CCCO[C@]21O[C@H](CCO)C[C@H](O)[C@H]1O`: the Potency result is “inactive”.

With `O=C1NC(O)CCN1C1CC(O)C(CO)O1` (centres undefined), the Potency result was “inactive”.

For the compound `CC1=C(C(=O)N2CCOCC2)CC(CC(=O)NCc2cccc3ccccc23)C(=O)N1CCC1=CCCCC1` (centres undefined), the Potency entry is “inactive”.

As for `Cc1ccc(C(=O)N2CCCC2)c(F)c1F`, the Potency entry is “inactive”.

On to `CC(=O)c1cccc(Nc2ccc3cc(S(=O)(=O)N4CCC(C)CC4)ccc3n2)c1`, for which the Potency result is “inactive”.

As for `CCCc1ccc(-c2csc(NC(=O)Cc3cccs3)n2)cc1`, the Potency entry was “inactive”.

Consider `Cc1ccc(S(=O)(=O)N(CCc2ccccc2)c2ccc3c(c2)C2CC3CCN2C(=O)OCc2ccccc2)cc1` (centres undefined), for which the Potency result is “inactive”.

As for `COc1ccccc1NC(=S)NC(=O)C(C)C`, the Potency entry is “inactive”.

As for `O=C(CN1CCN(c2ccccc2)CC1)Nc1ccc(F)cc1`, the Potency result is “inactive”.

`CCCOc1ccc(F)cc1-c1cc(C(=O)Nc2ccc(F)cc2)[nH]n1`: the Potency result is “inactive”.

Regarding `CCOc1ccc(NC(=O)CCS(=O)(=O)c2cccc3nsnc23)cc1`, the Potency entry is “inactive”.

In the case of `O=C(c1ccc(CS(=O)Cc2ccccc2Cl)o1)N1CCN(c2ccccc2)CC1` (centres undefined), the Potency result was “inactive”.

For `Cc1ccc(-n2c(C)cc(C(=O)CSc3nnc4ccccn34)c2C)cc1`, the Potency was 8.91 µM (active).

On to `COC(=O)C[C@H]1C[C@@H]2c3cc(N(C)C)ccc3O[C@@H]2[C@H](CO)O1`, for which the Potency entry is “inactive”.

`CCN(CC(=O)NCc1cccs1)S(=O)(=O)c1ccc(NC(C)=O)cc1`: the Potency result was “inactive”.

For `COc1ccc(NS(=O)(=O)c2cccc(C(=O)NCCc3ccc(S(N)(=O)=O)cc3)c2)cc1`, the Potency entry is “inactive”.

In the case of `Cc1ccc(OCC(=O)Nc2ccc(N3CCN(C(=O)c4ccco4)CC3)cc2)c(C)c1`, the Potency was 7.94 µM (active).

As to `O=C(COC(=O)c1cncc(Br)c1)Nc1ccc(S(=O)(=O)N2CCOCC2)cc1`, the Potency entry is “inactive”.

`COCCNc1ncnc2c1c(-c1ccccc1)cn2-c1ccc(C)c(Cl)c1`: the Potency result is “inactive”.

`Cc1cc2oc(=O)cc(CN(C)Cc3ccccc3)c2cc1Cl`: the Potency result was “inactive”.

Turning to `CCC(=O)Nc1ccc(C(=O)N2CCN(C(=O)c3ccco3)CC2)cc1`, the Potency result was “inactive”.

Regarding `CC1=C(C(=O)N2CCOCC2)CC(CC(=O)NCCCN(C)C)C(=O)N1Cc1ccc(C(C)(C)C)cc1` (centres undefined), the Potency result was “inactive”.

As to `CC(C)C1Cc2[nH][nH]c(=O)c2C(c2ccc(Cl)cc2)O1` (centres undefined), the Potency result is “inactive”.

Regarding `CCN1C(=O)[C@@H]2[C@@H]3CN(S(=O)(=O)c4ccccc4C)[C@@H](c4ccc(Cl)cc4)[C@@H]3C(=O)C[C@@H]2C1=O`, the Potency entry was “inactive”.

Regarding `CC(C)Cc1ccc(-c2cc3nc(NCc4cccc(Cl)c4)ccn3n2)cc1`, the Potency was 2.82 µM (active).

Regarding `CC(C)c1cc(C(=O)O)n[nH]1`, the Potency entry was “inactive”.

For the compound `COc1ccc(NC(=O)CCCNC(=O)Cn2cnc3sc4c(c3c2=O)CCCC4)cc1OC`, the Potency entry is “inactive”.

Turning to `Cc1cccc(C)c1-n1nnnc1C(CCc1ccccc1)N1CCN(C/C=C/c2ccccc2)CC1` (centres undefined), the Potency entry is “inactive”.

Regarding `Cn1nc(-c2ccccc2)c(CO)c1Sc1ccccc1`, the Potency result was “inactive”.

`COc1cc(NC(=O)c2cc(C3CC3)nc3c2c(C)nn3-c2ccccc2)cc(OC)c1`: the Potency is 10 µM (active).

Regarding `Oc1ccc(N2CCN(C(=S)NCc3ccccc3)CC2)cc1`, the Potency entry was “inactive”.

In the case of `Cc1cc(N)n(-c2ccc(S(=O)(=O)N3CCCC3)cc2[N+](=O)[O-])n1`, the Potency result is “inactive”.

For the compound `CCC(=O)NC(=S)Nc1ccc(NC(=O)c2ccco2)c(Cl)c1`, the Potency result is “inactive”.

For `Cc1cccc(NS(=O)(=O)c2ccc(C)c(C(=O)NCC(c3ccccc3)N(C)C)c2)c1` (centres undefined), the Potency was 3.98 µM (active).

In the case of `CCc1cccc(NC(=S)N(CCN(C)C)C2CCN(C(C)C)CC2)c1`, the Potency is 5.01 µM (active).

With `CCOC(=O)C1=CC[C@@H](c2ccncc2)N(S(=O)(=O)c2ccc(C)cc2)C1`, the Potency entry is “inactive”.

On to `Cc1nc(N2CCC(C)CC2)c2c(C)c(C(=O)Nc3cc(F)ccc3C)sc2n1`, for which the Potency was 10 µM (active).

Turning to `CCc1nc2c(OCCc3cccc(OC)c3)cccn2c1N(C)C(=O)c1ccc(C)cc1`, the Potency result is “inactive”.

As to `COc1cccc(N(CC(=O)N2CCc3ccccc3C2)S(C)(=O)=O)c1`, the Potency result was “inactive”.

Take `Cc1ccc(-n2ncc3c2ncn2nc(-c4ccco4)nc32)c(C)c1`: the Potency result was “inactive”.

As for `Cc1cc2nc(NC(=O)c3ccc(S(=O)(=O)N4CCOCC4)cc3)sc2cc1C`, the Potency result is “inactive”.

Consider `CCCCNC(=O)C[C@@H]1C[C@@]2(C(=O)OC)CC(C)(C)CC=C2N(Cc2ccco2)C1=O`, for which the Potency result is “inactive”.

Turning to `CCOc1ccc(NC(=O)CSc2c3c(nc4ccccc24)CCCC3)cc1`, the Potency result is “inactive”.

As to `CCN(CC)CCN(C(=O)c1cccc([N+](=O)[O-])c1)c1nc2ccc(OC)cc2s1`, the Potency entry was “inactive”.

In the case of `Cc1cccc([C@@H]2[C@@H]3C(=O)N(Cc4ccccc4)C(=O)[C@@H]3[C@]3(Cc4ccc(Cl)cc4)C(=O)N(c4cccc(Cl)c4)C(=O)N23)c1`, the Potency result is “inactive”.

For the compound `Cc1cc(Br)cn2c(Cc3ccsc3)c(-c3ccc(C#N)cc3)nc12`, the Potency entry was “inactive”.

As for `Cc1ccc([N+](=O)[O-])cc1S(=O)(=O)N1CCCN(C)CC1`, the Potency entry is “inactive”.

For `CSc1ncnc2c1ncn2CCCNCc1ccco1`, the Potency entry was “inactive”.

On to `Cc1nc(SCc2ccc(F)cc2)c([N+](=O)[O-])[nH]1`, for which the Potency entry is “inactive”.

Turning to `C[C@@H]1C(c2ccc(F)cc2)=NN(c2ccc(Br)cc2)[C@H]1C(=O)N1CCOC1=O`, the Potency was 10 µM (active).

For `O=C(Nc1cc(C(F)(F)F)ccc1Cl)c1nc2ccccc2nc1N1CCCCC1`, the Potency entry was “inactive”.

Regarding `CCc1cccc(C)c1NS(=O)(=O)c1cc(Br)cnc1N`, the Potency was 10 µM (active).

Turning to `C/C(COc1ccccc1)=N\NC(=O)c1nnn(-c2nonc2N)c1-c1ccc(C)cc1`, the Potency entry is “inactive”.

With `Cc1ccc(S(=O)(=O)c2c(COC(=O)c3cccc(Cl)c3)c(-c3ccccc3)nn2C)cc1`, the Potency result is “inactive”.

On to `O=C(NNC(=O)c1ccccc1O)c1ccccc1O`, for which the Potency was 5.01 µM (active).

In the case of `O=C(CC(c1ccccc1)c1cc(Cl)ccc1O)NCCN1CCOCC1` (centres undefined), the Potency entry is “inactive”.

For `C/C(=N\NC(=O)C(N)=O)c1ccc2c(c1)OCCO2`, the Potency result was “inactive”.

For the compound `COc1cc(CNc2ncnc3c2ncn3[C@H]2CN(Cc3cccs3)C[C@@H](CO)O2)cc(OC)c1OC`, the Potency result was “inactive”.

Turning to `CCN(CC)CCNC(=O)Cn1cnc2sc(C)c(S(=O)(=O)N3CCOCC3)c2c1=O`, the Potency entry is “inactive”.

Turning to `C[C@H](NC(=O)[C@@H]1CCCN1C(=O)[C@@H]1CCCN1C(=O)c1ccccc1)c1ccccc1`, the Potency entry is “inactive”.

`O=C1NC[C@@H](CCCCN2CCN(CCc3ccc(O)cc3)C(=O)C2=O)N(CC2CCCCC2)C1=O`: the Potency entry is “inactive”.

As for `CCCN1CCc2nc(N3CCN(C)CC3)ncc2C1`, the Potency result is “inactive”.

Take `O=C1OCCC1=COCCCCOC=C1CCOC1=O`: the Potency result is “inactive”.

Turning to `c1ccc2cc3c(NCCN4CCOCC4)ccnc3cc2c1`, the Potency is 10 µM (active).

On to `Cc1ccc(C(O)c2ncc(-c3ccccc3F)[nH]2)cc1F` (centres undefined), for which the Potency entry was “inactive”.

On to `C=C1C(=O)OC2C1CCC(C)=CCCC1(C)OC21` (centres undefined), for which the Potency result was “inactive”.

For the compound `COc1ccccc1NC(=O)CC(NCCN(C)C)C(=O)O` (centres undefined), the Potency result is “inactive”.

For `CCN1C(=O)[C@H]2[C@@H](c3ccccc3)N[C@]3(CCCN(Cc4ccc(C)cc4)C3=O)[C@H]2C1=O`, the Potency entry is “inactive”.

Take `O=S(=O)(c1cccc(C(F)(F)F)c1)N1c2ccccc2-n2cccc2C1c1cccnc1` (centres undefined): the Potency is 10 µM (active).

`CCC(c1nc2ccccc2[nH]1)n1c(=O)c(-c2cccs2)nc2ccccc21` (centres undefined): the Potency was 10 µM (active).

As to `CCOC(=O)C1C(C)C(C(C)(C)C)N(S(=O)(=O)c2ccc(C)cc2)C1c1ccccc1` (centres undefined), the Potency result is “inactive”.

With `O=S1(=O)CC(N2CCSCC2)CN1Cc1cn(Cc2cccc(Cl)c2)nn1` (centres undefined), the Potency result is “inactive”.

For the compound `Cc1ccc(CNC(=O)CSc2c3c(nc4cc(Cl)ccc24)CCCC3)cc1`, the Potency result was “inactive”.

As for `Cc1ccc(Oc2nc(-c3ccccn3)nc3ccccc23)cc1`, the Potency is 5.01 µM (active).

Take `CN(C)C(=O)c1cccc(-c2cnc3c(NC=O)cc(-c4ccc(C(=O)N5CCOCC5)cc4)cn23)c1`: the Potency entry is “inactive”.

As for `O=c1[nH]cnc2c1c(-c1ccccc1)cn2-c1ccc(F)cc1`, the Potency result is “inactive”.

As to `CC1CCC2(CC1)N=C(c1ccccc1)C(=O)N2CC(=O)Nc1ccc(F)c(Cl)c1` (centres undefined), the Potency was 10 µM (active).

Consider `CC(OC(=O)c1cccnc1Cl)C(=O)NC1CCCCC1` (centres undefined), for which the Potency entry is “inactive”.

On to `Cc1cc(Cl)ccc1NNC(=O)c1snnc1C`, for which the Potency is 2 µM (active).

Take `O=C(CN1C(=O)NC2(CCc3ccccc32)C1=O)NC1CCCCC1` (centres undefined): the Potency result is “inactive”.

Consider `CCOCCCNCc1ccc(OCc2ccc(F)cc2)c(OC)c1`, for which the Potency was 1.12 µM (active).

Regarding `CC(C)CCC(=O)Nc1cc(S(=O)(=O)N2CCOCC2)ccc1N1CCCC1`, the Potency result was “inactive”.

As to `C=CC[C@@H](CC(=O)N[C@H](CO)Cc1ccccc1)C(=O)N[C@H](C)COC(=O)[C@@H](CC=C)Cc1ccc(F)cc1`, the Potency entry is “inactive”.
